Reference: PubChem BioAssay AID1851 (National Center for Advancing Translational Sciences (NCATS), 2009)
“And” between values parts separate entries of the source, which are not always exact repeats. Equal entries are not always repeated. The whole screen tested about 16,000 compounds, of which about 5,800 (36%) were called active. Roughly 23% stayed inconclusive and do not appear here. Calls come from the whole dose curve; as a rule, active = well fitted curve in the direction sought with a large enough effect; inconclusive = small, poorly fitted or top-dose-only effect, or effect the other way; inactive = no such curve, though single readings can be large or run the other way. Some of the results follow. Some compounds were tested as several samples or in several runs, with calls that do not always agree.

Each compound was assayed against Cytochrome P450 2C19 (Homo sapiens) (UniProt P33261) (assay: Cytochrome panel assay with activity outcomes). Details: recombinant CYP, pro-luciferin dealkylation, luminescence, p450-cyp2c19; series mostly up to 57.1 µM; activity, negative = inhibition: at the top concentration.
Cytochrome P450 2C19 (Homo sapiens), sequence (P33261 whole entry, looked up): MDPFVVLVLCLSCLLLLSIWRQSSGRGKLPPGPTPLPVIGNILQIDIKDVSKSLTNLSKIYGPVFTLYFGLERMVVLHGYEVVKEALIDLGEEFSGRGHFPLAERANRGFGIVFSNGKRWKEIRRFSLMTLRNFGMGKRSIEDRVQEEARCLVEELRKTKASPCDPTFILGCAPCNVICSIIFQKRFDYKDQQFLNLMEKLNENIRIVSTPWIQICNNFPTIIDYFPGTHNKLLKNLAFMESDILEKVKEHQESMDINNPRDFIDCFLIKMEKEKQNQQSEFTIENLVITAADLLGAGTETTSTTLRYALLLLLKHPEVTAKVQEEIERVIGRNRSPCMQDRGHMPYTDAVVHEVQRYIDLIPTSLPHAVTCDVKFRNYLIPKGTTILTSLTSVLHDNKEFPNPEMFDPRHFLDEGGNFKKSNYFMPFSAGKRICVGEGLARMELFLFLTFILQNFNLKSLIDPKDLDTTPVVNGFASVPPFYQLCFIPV
% is set by controls: 0 for no effect and ±100 for the full control effect.

Compound | activity, negative = inhibition | AC50
FC(F)(F)c1nc2ccc(SSc3ccc4nc(C(F)(F)F)[nH]c4c3)cc2[nH]1 | – | 5.01 µM (active)
O=C1NC(=S)NC(=O)C1=Cc1cccc2cc3ccccc3cc12 | -39.2% [at 11.4 µM] (inactive) | –
CCCN1CCC[C@H](c2cccc(O)c2)C1 | – | inactive
Cc1cc2c(C(C)C)c(O)c(O)c(C=O)c2c(O)c1-c1c(C)cc2c(C(C)C)c(O)c(O)c(C=O)c2c1O | -44.4% (inactive) | –
Oc1cccc2cccnc12 | 31.2% [at 11.4 µM] (inactive) | –
NC[C@H](O)c1cc(O)c(O)cc1F | 15.1% (inactive) | –
Cc1cc(OCC(=O)OC(C)C)c2c3c(c(=O)oc2c1)CCCC3 | – | 3.55 µM (active)
C[C@@H]1Cc2cc3c(cc2C(c2ccc(N)cc2)=NN1)OCO3 | – | 2 µM (active)
C[C@]12CC[C@@H]3[C@H](CCC4=CC(=O)CC[C@]43C)[C@]1(O)CC[C@@]2(O)C(=O)CO | 24.8% [at 11.4 µM] (inactive) | –
OCc1cnc[nH]1 | -19.3% (inactive) | –
CN1[C@@H](C[C@@H](O)c2ccccc2)CCC[C@@H]1C[C@H](O)c1ccccc1 | 35.4% [at 25.6 µM] (inactive) | –
O=S1(=O)N(CCN2CC=C(c3c[nH]c4cc(F)ccc34)CC2)c2cccc3c2N1CCC3 | – | 6.31 µM (active)
CC[C@H](CO)NC(=O)[C@@H]1C=C2c3cccc4c3c(cn4C)C[C@@H]2N(C)C1 | -2.92% (inactive) | –
c1cc(CN2CCC3(CCNCC3)CC2)ccn1 | -9.72% (inactive) | –
CCCCN1C(=O)/C(=C\c2ccco2)C(=O)N(CCc2ccccc2)C1=O | – | 10 µM (active)
Cc1o[nH]c(=O)c1C[C@@H](N)C(=O)O | -36.4% (inactive) | –
c1csc(CN2CCCC3(CCNCC3)C2)n1 | -39.6% (inactive) | –
COCCNC(=S)NC1CC2CCCC(C1)N2Cc1cccs1 (stereo unspecified) | -11.7% (inactive) | –
CN1CCN(C(=O)O[C@@H]2c3nccnc3C(=O)N2c2ccc(Cl)cn2)CC1 | – | 15.8 µM (active)
COc1ccc2c(c1)[C@]13CCCC[C@@H]1[C@H](C2)N(C)CC3 | -9.18% (inactive) | –
CCCCn1c(O)c(C(CC)=NCc2ccc(F)cc2)c(=O)[nH]c1=O | – | 7.08 µM (active)
C=C(CC1(CNP(=O)(c2ccccc2)c2ccccc2)CC1)c1ccccc1 | -61.1% (inactive) | –
COc1ccc2c(c1)CCC1C2CC[C@]2(C)[C@H](NCCCCCCN3C(=O)C=CC3=O)CC[C@@H]12 (stereo partly specified) | 33.9% (inactive) | –

Compound | activity, negative = inhibition | AC50
c1ccc2cc(CC3=NCCN3)ccc2c1 | -11.6% (inactive) | –
N#C/C(=C\c1ccc(O)c(O)c1)C(N)=S | – | inactive and 25.1 µM (active)
CN(CCc1ccc(Cl)c(Cl)c1)[C@H]1CCCC[C@H]1N1CCCC1 | – | 15.8 µM (active)
CCn1cc(C(=O)O)c(=O)c2cc3c(cc21)OCO3 | 3.65% [at 25.6 µM] (inactive) | –
C=C(C)[C@H]1CN[C@H](C(=O)O)[C@@H]1CC(=O)O | 28% (inactive) | –
Cc1sc2ccccc2c1CC1=NCCN1 | -17.4% (inactive) | –
S=C=Nc1cccc(C2(N3CCCCC3)CCCCC2)c1 | -29.9% (inactive) | –
Cc1nc(-c2ccc(-c3ccc(C(=O)N4CCc5cc6c(cc54)C4(CCN(C)CC4)CO6)cc3)c(C)c2)no1 | – | inactive and 3.98 µM (active)
N#Cc1ccc(CN2CCC3(CC2)CCN(C(=O)Oc2ccccc2)CC3)cc1 | -13% (inactive) | –
C[C@H](Br)C(=O)c1ccc2cc(Br)c3ccccc3c2c1 | -42.1% [at 11.4 µM] (inactive) | –
C[N+]1(C)[C@@H]2CC(OC(=O)[C@@H](CO)c3ccccc3)C[C@@H]1[C@H]1O[C@H]12 (stereo partly specified) | 26.7% [at 11.4 µM] (inactive) | –
O=C(Nc1ccccc1)N1CC[C@@]2(CCCN(C(=O)Oc3ccccc3)C2)C1 | -42.9% (inactive) | –
OC1(c2ccc(Cl)cc2)CCN(Cc2c[nH]c3ccccc23)CC1 | – | inactive
CN(C)C(=O)Oc1cccc([N+](C)(C)C)c1 | – | inactive
O=c1cc(-c2ccc(O)c(O)c2)oc2cc(O)cc(O)c12 | -40.2% [at 25.6 µM] (inactive) | –
COc1cc(CCN)ccc1O | 42.9% (inactive) | –
COC(=O)N1CCC2(CCCN(C)C2)CC1 | -41.1% (inactive) | –
CC(C)CN1CCC2(CC1)CCN(C(=O)Oc1ccccc1)CC2 | -17.2% (inactive) | –
C[C@H](c1ccccc1)N1CCN([C@@H](C)c2ccccc2)CC1 | -29.5% [at 11.4 µM] (inactive) | –
CC(=O)[C@@H]1CC[C@@H]2[C@@H]3CCC4=CC(=O)CC[C@@]4(C)[C@H]3CC[C@]21C | -32.5% [at 25.6 µM] (inactive) | –
CN1CCN(c2cc(N3CCCC3)c([N+](=O)[O-])cc2F)CC1 | – | 7.94 µM (active)
CCCN1CC[C@@H]2c3cc(O)ccc3CC[C@H]21 | -19% (inactive) | –
C[N+]1(C)CCc2cc3c(cc2[C@@H]1[C@@H]1OC(=O)c2c1ccc1c2OCO1)OCO3 | 18.5% (inactive) | –
